Assay results as given in ChEMBL document CHEMBL4513216, “Probing the Open Global Health Chemical Diversity Library for Multistage-Active Starting Points for Next-Generation Antimalarials” (ACS Infect Dis, 2020).
Out of some 69,000 compounds screened, about 8,600 (12%) showed an effect of 50% or more. The entries come from a sample that favours strong results as a whole.

Each compound was assayed on Plasmodium berghei (assay: Screen against P. berghei liver stage (PbLuc), transformed with Luciferase, at 10uM). Settings: tested at 10 uM.
Assay type: functional, HepG2
With CCN1CCCCC1C(=O)N1CCC(OC2CCCC2)CC1 (centres undefined) the INHIBITION was 10.2%.
Work on Cc1ncoc1C(=O)N1CCOC(CC2CCCCC2)C1 (centres undefined) yielded an INHIBITION of 24.7%.
Compound Cc1ccc(CN(C)C(=O)CCn2c(=O)n(C)c3ccccc32)o1 has an INHIBITION of 49.7%.
With CCC(CC)NC(=O)c1ncn2c1CN(CC)S(=O)(=O)c1ccccc1-2 the INHIBITION was 52%.
In the case of c1ccc(Cc2cccc(C3CCCN3C3CCOCC3)n2)cc1 (centres undefined), the INHIBITION was 32.921%.
In the case of COc1cc(N2CCC(c3nccn3Cc3ccccc3)CC2)ncn1, the INHIBITION was 11.7%.
Work on CCC1CCCN(Cc2nc3ccccc3c(=O)[nH]2)C1 (centres undefined) yielded an INHIBITION of 67.5%.
Compound c1ccc(CCc2n[nH]c(C3CCOC3)n2)cc1 (centres undefined) has an INHIBITION of 21.5%.
Work on CC(C)(C)c1ccn(C2(C(=O)O)CCN(c3ncccc3C#N)CC2)n1 yielded an INHIBITION of 7.24%.
For Cc1ccc(CN2CC[C@H]3OCC[C@@H](c4nc(C)no4)[C@H]3C2)cc1, the INHIBITION was 36.4%.
Cc1ccc(=O)n(CC2(O)CCN(Cc3cnc(C)nc3)CC2)n1 gave an INHIBITION of 15.9%.
With O=C(C[S+]([O-])Cc1cccc(C(F)(F)F)c1)NC1CCCC1 (centres undefined) the INHIBITION was 21.9%.
CCS(=O)(=O)c1ccc(N2CCC(NC(C)=O)CC2)cc1 gave an INHIBITION of 19.7%.
In the case of CN(C)S(=O)(=O)N1C[C@H]2CC[C@@H](C1)N(Cc1ccc3nsnc3c1)C2, the INHIBITION was 45.1%.
Work on Cc1cc(C)n(CC(=O)NC(Cc2ccsc2)c2ccccn2)c(=O)n1 (centres undefined) yielded an INHIBITION of 54%.
Cc1ccc2nc(CN3CCCCC3C(=O)N3CCOCC3)cn2c1 (centres undefined) gave an INHIBITION of 20%.
Cn1ncc(N2CCOCC2)c(Cl)c1=O was tested, and the INHIBITION was 8.77%.
With O=C(CC1Cn2ncnc2NC1=O)Nc1cccc(C(F)(F)F)c1 (centres undefined) the INHIBITION was 54%.
With CCn1ncc2c1CCCC2NCc1cscn1 (centres undefined) the INHIBITION was 35.4%.
For CCOCC1CN(C(=O)Cc2ccccn2)Cc2cn(C)nc21 (centres undefined), the INHIBITION was 51.2%.
Compound CNC(=O)c1cnc(/C=C/c2ccc(OC)c(O)c2)s1 has an INHIBITION of 40.1%.
For O=C(Cc1ccc2c(c1)OCO2)N1CCCN(c2ccccc2)CC1, the INHIBITION was 11.8%.
Work on Cc1cccc(N(CC(=O)N2CCCCC2)Cc2ccno2)c1 yielded an INHIBITION of 36.2%.
CCc1ccc(S(=O)(=O)Nc2cc(C(=O)O)ccc2F)s1 was tested, and the INHIBITION was 13.85%.
FC(F)(F)Oc1ccc(-c2noc([C@@H]3Cc4nc[nH]c4CN3)n2)cc1 showed an INHIBITION of 64.8%.
Work on Cc1ccc(CN2CCC3(C2)C(=O)N(CC2CC2)c2ccccc23)s1 (centres undefined) yielded an INHIBITION of 55%.
Work on CCCN1CCC(c2cc(CCOc3ccc(C(F)(F)F)cc3)[nH]n2)C1 (centres undefined) yielded an INHIBITION of 58%.
In the case of CN1Cc2ccccc2N(CC(O)C(F)(F)F)CCC1=O (centres undefined), the INHIBITION was 18.4%.
Cc1nc[nH]c1-c1nccn1CCN1CCCOC1=O was tested, and the INHIBITION was 39.6%.
CN(C)[C@@H]1CCN(C(=O)Cc2ccc(F)cc2)[C@H]1Cc1ccncc1 was tested, and the INHIBITION was 15.9%.
Cc1ncsc1C(=O)NCCNc1ncccn1 gave an INHIBITION of 34.7%.
With CCn1nc(C)c(CNC(=O)c2cn(CCC3CCCCN3)nn2)c1C (centres undefined) the INHIBITION was -25%.
Work on O=c1cc(CN2CCCC2)nc2n1CCCN(Cc1ccco1)C2 yielded an INHIBITION of 0.804%.
With CNC(=O)N1C[C@@H]2C[C@H](C(=O)NCc3cccnc3)[C@H](C1)O2 the INHIBITION was 7.65%.
